# Experimental data as given in PubChem BioAssay (NCATS).
# Values joined by “and” are separate entries in the source; they are usually repeats but may differ in a detail not shown here. Equal values may be shown once. Records with an inconclusive call do not appear. Entries that show only a call come without a potency. Active and inactive are the calls of the source. Unless noted, calls follow the shape of the full dose curve. Peptide text beside a SMILES is read from it.
# Experiments:
# [1] = target: Glucocorticoid receptor (Homo sapiens) (UniProt P04150); assay: qHTS assay for small molecule antagonists of glucocorticoid receptor signaling (AID 588533; active = well fitted inhibition curve with a large enough effect in the signal ratio, with a control signal flat, not every such curve was filed as active; the % refers to the signal ratio)
# Method in brief: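 Antagonist-mode qHTS: compound titrations added to GRE-bla HeLa cells, then dexamethasone 2 nM final; 18 h, 37 C. CCF4 FRET fluorescence normalized to dexamethasone and DMSO; IC50 from Hill fit.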
# [2] = qHTS assay for small molecule agonists of retinoid X receptor alpha signaling (AID 588544); details: HEK293T RXRa-UAS-bla, beta-lactamase reporter, 18 h; 530 nm emission
# [3] = target: Retinoic acid receptor RXR-alpha (Homo sapiens) (UniProt P19793); assay: as above
# Retinoic acid receptor RXR-alpha (Homo sapiens), sequence (P19793 whole entry, looked up): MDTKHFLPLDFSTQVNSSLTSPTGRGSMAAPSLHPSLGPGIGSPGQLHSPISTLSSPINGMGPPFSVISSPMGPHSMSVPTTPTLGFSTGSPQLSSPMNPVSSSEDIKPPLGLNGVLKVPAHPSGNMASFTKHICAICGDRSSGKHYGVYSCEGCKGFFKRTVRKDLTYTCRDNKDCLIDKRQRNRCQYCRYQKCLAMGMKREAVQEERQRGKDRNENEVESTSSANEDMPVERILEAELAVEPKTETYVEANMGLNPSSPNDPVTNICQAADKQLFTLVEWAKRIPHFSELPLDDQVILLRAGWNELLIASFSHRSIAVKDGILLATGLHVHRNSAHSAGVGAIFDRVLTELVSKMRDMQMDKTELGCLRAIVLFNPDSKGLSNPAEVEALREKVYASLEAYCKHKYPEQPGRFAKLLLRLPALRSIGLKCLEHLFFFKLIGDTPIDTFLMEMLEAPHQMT
# [4] = target: Thyroid hormone receptor beta (Homo sapiens) (UniProt P10828); assay: qHTS assay for small molecule agonists of thyroid hormone receptor beta signaling (AID 588545)
# Thyroid hormone receptor beta (Homo sapiens), sequence (P10828 whole entry, looked up): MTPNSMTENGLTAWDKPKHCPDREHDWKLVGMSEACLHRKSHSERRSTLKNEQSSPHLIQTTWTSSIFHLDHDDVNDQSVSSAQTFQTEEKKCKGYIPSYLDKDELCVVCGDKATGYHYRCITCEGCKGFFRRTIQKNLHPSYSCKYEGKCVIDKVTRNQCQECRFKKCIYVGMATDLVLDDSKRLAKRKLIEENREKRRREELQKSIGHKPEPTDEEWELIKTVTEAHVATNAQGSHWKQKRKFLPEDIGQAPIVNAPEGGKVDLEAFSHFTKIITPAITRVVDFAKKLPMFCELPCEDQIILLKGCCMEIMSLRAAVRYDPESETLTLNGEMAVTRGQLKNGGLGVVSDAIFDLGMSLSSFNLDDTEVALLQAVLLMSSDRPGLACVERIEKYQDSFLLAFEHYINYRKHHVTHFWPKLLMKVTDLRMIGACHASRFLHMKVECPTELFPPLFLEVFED
# Method in brief: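 Agonist activity was read as beta-lactamase CCF4 fluorescence (405 ex, 460/530 em), scaled between DMSO (0%) and 10 nM T3 (100%), then Hill-fitted for EC50 and efficacy. HEK 293 TR-UAS-bla cells in 2% charcoal/dextran FBS medium were exposed 18 h at 37 C.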
# [5] = qHTS assay for small molecule antagonists of retinoid X receptor alpha signaling (AID 588546; active = well fitted inhibition curve with a large enough effect in the signal ratio, with a control signal flat, not every such curve was filed as active; the % refers to the signal ratio;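 also: cells stimulated with 9-cis-retinoic acid as agonist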); details: HEK293T RXRa-UAS-bla, beta-lactamase ratio, antagonist mode; measured here: W530 green channel, cytotoxicity proxy
# Method in brief: (§1)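 Beta-lactamase reporter inhibition, read as CCF4 fluorescence ratio (ex 405, em 460/530 nm) after 2 h at RT. HEK293T UAS-bla cells, 2500/well, were stimulated with 9-cis-RA at 500 or 100 nM final alongside test compound for 18 h at 37 C.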
# [6] = target: Retinoic acid receptor RXR-alpha (Homo sapiens) (UniProt P19793); assay: as above; details: HEK293T RXRa-UAS-bla, beta-lactamase ratio, antagonist mode
# Method in brief: as §1
# [7] = target: Thyroid hormone receptor beta (Homo sapiens) (UniProt P10828); assay: qHTS assay for small molecule antagonists of thyroid hormone receptor beta signaling (AID 588547; active = well fitted inhibition curve with a large enough effect in the signal ratio, with a control signal flat, not every such curve was filed as active; the % refers to the signal ratio;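 also: cells stimulated with 0.4 nM T3 agonist during compound exposure; series mostly up to about 77 µM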); details: TR-UAS-bla HEK293, beta-lactamase ratio, antagonist mode, 18 h
# Method in brief: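 TR-UAS-bla GripTite HEK293 cells in 2% charcoal/dextran FBS medium; compounds 0.59 nM to 92 uM with T3 at 0.4nM final, 18 h at 37 C. Beta-lactamase read by CCF4 fluorescence (460/530 nm); Hill fits gave IC50 and efficacy.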
# [8] = target: Luciferin 4-monooxygenase (Photinus pyralis) (UniProt P08659); assay: Biochemical firefly luciferase enzyme assay for NPC (AID 624030; active = well fitted curve in the direction sought with a large enough effect; an effect the other way counts as inactive or inconclusive;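 also: purified P. pyralis luciferase at 10 nM with luciferin and ATP substrate; series mostly up to about 59 µM; nearly all actives have a fitted effect of over 70% in size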)
# Luciferin 4-monooxygenase (Photinus pyralis), sequence (P08659 whole entry, looked up): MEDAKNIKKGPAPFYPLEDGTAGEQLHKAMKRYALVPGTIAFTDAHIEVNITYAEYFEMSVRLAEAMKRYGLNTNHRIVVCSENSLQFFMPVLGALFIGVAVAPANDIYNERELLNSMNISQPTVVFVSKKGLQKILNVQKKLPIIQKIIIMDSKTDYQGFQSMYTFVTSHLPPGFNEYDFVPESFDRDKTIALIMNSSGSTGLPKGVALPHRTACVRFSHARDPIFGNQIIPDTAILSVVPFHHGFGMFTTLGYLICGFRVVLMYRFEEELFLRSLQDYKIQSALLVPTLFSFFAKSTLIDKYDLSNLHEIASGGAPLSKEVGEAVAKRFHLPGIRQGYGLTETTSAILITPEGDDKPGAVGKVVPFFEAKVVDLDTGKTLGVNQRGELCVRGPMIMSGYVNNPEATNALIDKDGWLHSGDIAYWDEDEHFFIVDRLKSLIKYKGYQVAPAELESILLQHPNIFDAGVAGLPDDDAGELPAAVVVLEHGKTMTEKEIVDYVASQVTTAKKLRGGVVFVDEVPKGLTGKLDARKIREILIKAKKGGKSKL
# Method in brief: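 Purified P. pyralis luciferase at 10 nM in 50 mM Tris Acetate (final), luminescence read within 5 minutes of enzyme addition to compounds. Activity normalised to PTC124 versus DMSO; concentration-response curves classed by r2, magnitude and activity.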
# [9] = S16 Schwann cell viability assay (CellTiter-Glo assay) (AID 624031; active = well fitted curve in the direction sought with a large enough effect; an effect the other way counts as inactive or inconclusive;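 also: cellular ATP luminescence as a viability measure; series mostly up to about 58 µM; nearly all actives have a fitted effect of over 70% in size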)
# Method in brief: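 CellTiter-Glo ATP luminescence counter-screen in untransfected S16 rat Schwann cells, 24h compound exposure at 37 degree Celsius after overnight seeding (500-750 cells/well); response scaled between cell-free wells and DMSO (0% activity), curves classed by r2 and magnitude.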
# [10] = target: Voltage-gated inwardly rectifying potassium channel KCNH2 (Homo sapiens) (UniProt Q12809); assay: qHTS Assay for Small Molecule Inhibitors of the Human hERG Channel Activity (AID 588834; active = well fitted curve in the direction sought with a large enough effect; an effect the other way counts as inactive or inconclusive;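 also: lower thallium flux fluorescence means stronger hERG block; nearly all actives have a fitted effect of over 50% in size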; also: potency is read from the fitted curve at half-maximal effect)
# Voltage-gated inwardly rectifying potassium channel KCNH2 (Homo sapiens), sequence (Q12809 whole entry, looked up): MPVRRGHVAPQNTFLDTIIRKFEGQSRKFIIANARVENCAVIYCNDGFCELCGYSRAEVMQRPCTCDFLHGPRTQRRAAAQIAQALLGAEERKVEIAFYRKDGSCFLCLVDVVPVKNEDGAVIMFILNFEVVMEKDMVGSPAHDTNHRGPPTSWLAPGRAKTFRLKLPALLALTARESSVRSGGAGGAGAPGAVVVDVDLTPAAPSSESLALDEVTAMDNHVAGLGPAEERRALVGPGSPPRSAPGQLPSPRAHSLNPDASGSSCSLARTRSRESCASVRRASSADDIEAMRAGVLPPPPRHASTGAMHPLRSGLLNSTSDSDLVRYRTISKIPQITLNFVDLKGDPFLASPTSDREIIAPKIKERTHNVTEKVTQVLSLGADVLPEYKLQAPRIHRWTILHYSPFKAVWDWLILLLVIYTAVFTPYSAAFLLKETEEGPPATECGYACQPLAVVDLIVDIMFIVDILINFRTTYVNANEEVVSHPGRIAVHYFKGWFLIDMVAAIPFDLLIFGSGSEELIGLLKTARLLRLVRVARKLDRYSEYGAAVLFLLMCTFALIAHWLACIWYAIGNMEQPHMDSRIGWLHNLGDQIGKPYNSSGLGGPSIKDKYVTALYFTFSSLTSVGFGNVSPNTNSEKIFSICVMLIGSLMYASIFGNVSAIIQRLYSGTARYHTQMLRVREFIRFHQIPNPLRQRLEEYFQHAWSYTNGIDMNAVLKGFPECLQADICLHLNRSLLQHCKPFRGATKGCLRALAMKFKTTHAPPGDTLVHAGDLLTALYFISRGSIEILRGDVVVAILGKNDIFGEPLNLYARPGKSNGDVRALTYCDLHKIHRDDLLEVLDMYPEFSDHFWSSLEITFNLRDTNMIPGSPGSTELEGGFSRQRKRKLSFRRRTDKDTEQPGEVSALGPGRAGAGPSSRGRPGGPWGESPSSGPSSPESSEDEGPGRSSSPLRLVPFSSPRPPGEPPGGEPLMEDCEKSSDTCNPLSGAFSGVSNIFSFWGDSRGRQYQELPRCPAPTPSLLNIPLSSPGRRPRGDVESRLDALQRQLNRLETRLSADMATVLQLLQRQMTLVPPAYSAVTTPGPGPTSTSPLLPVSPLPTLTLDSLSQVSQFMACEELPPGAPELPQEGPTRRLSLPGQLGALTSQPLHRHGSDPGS
# Method in brief: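 In hERG-transduced U2OS cells, dye-loaded for 1 hr at room temperature in dark, test compounds incubated 10 min at 37 °C before thallium stimulation. AC50 values derived by Hill modelling of concentration-response.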
# [11] = target: Estrogen receptor (Homo sapiens) (UniProt P03372); assay: qHTS assay for small molecule antagonists of estrogen receptor alpha signaling (AID 588513; active = well fitted curve in the direction sought with a large enough effect in the signal ratio, with a control signal flat, not every such curve was filed as active; the % refers to the signal ratio)
# Estrogen receptor (Homo sapiens), sequence (P03372 whole entry, looked up): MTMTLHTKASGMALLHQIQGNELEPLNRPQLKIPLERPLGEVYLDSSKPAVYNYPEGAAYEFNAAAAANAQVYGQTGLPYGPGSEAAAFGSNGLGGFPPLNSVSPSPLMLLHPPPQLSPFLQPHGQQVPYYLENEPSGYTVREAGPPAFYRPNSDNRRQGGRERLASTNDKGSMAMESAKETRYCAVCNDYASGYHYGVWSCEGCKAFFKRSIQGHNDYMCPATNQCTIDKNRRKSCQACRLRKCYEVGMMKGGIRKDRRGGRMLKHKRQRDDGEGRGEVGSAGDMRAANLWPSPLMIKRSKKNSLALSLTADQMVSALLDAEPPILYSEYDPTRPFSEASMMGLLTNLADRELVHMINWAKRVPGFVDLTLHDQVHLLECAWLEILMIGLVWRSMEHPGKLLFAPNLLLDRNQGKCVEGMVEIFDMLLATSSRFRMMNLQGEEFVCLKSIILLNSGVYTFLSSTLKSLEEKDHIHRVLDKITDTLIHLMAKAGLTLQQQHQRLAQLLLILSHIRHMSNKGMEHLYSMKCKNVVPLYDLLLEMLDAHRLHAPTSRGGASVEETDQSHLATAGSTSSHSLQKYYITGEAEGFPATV
# Method in brief: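 ER-alpha-UAS-bla GripTite HEK 293 cells in medium with 2% charcoal/dextran-treated FBS were preincubated 4 h at 37 C, dosed with compound (1:2 titration), stimulated with 0.5nM 17-beta-estradiol for 18 h, then read by CCF4 beta-lactamase fluorescence.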
# [12] = target: Estrogen receptor (Homo sapiens) (UniProt P03372); assay: qHTS assay for small molecule agonists of estrogen receptor alpha signaling (AID 588514); also: nearly all actives have a fitted effect of over 70% in size
# Method in brief: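 Fluorescence from CCF4 cleavage reports ER-alpha-driven beta-lactamase expression in HEK 293 cells treated 18 hrs at 37 C. Data normalized to 17-beta-estradiol (20 nM) and DMSO, fitted to Hill equation.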
# [13] = qHTS assay for small molecule antagonists of peroxisome proliferator-activated receptor delta signaling (AID 588535); details: HEK293T PPARd-UAS-bla, beta-lactamase FRET ratio, 18 h; 460 nm channel;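 also: cells co-treated with a PPAR-delta agonist as stimulator during compound exposure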
# Method in brief: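 Beta-lactamase reporter read-out (405 nm excitation, 460/530 nm emission) after CCF4 loading for 2 hrs at RT. HEK293T PPAR-delta-UAS-bla cells, 2% charcoal/dextran FBS, compounds for 18 hrs at 37 C. Hill fit gave IC50 and efficacy.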
# [14] = target: Peroxisome proliferator-activated receptor gamma (Homo sapiens) (UniProt P37231); assay: qHTS assay for small molecule agonists of peroxisome proliferator-activated receptor gamma signaling (AID 588536; active = well fitted curve in the direction sought with a large enough effect in the signal ratio, with a control signal flat, not every such curve was filed as active; the % refers to the signal ratio)
# Peroxisome proliferator-activated receptor gamma (Homo sapiens), sequence (P37231 whole entry, looked up): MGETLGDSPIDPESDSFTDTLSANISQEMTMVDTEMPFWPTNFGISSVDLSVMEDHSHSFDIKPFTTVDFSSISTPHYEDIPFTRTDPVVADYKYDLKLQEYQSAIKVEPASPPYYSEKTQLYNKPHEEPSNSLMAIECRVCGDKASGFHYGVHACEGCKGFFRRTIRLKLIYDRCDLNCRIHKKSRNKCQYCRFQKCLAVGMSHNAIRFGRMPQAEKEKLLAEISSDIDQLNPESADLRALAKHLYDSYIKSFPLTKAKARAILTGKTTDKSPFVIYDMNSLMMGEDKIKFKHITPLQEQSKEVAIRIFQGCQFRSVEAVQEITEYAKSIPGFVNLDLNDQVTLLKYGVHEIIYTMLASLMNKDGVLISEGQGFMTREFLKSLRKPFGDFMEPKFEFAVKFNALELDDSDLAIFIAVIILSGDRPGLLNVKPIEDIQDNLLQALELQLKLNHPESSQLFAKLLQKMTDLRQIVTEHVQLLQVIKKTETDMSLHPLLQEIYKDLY
# Method in brief: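 Using GeneBLAzer HEK293 cells, response was quantified by CCF4 fluorescence and normalized between basal DMSO (0%) and rosiglitazone 2 uM (100%); curves yielded half-maximal stimulation concentration and efficacy.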
# [15] = target: Peroxisome proliferator-activated receptor gamma (Homo sapiens) (UniProt P37231); assay: qHTS assay for small molecule antagonists of peroxisome proliferator-activated receptor gamma signaling (AID 588537; active = well fitted inhibition curve with a large enough effect in the signal ratio, with a control signal flat, not every such curve was filed as active; the % refers to the signal ratio;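 also: reporter cells co-stimulated with 50 nM rosiglitazone agonist during compound treatment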)
# Method in brief: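 Read-out: CCF4 fluorescence (ex 405, em 460/530 nm) after 2 h at RT. Cells were HEK293 carrying a UAS-bla reporter and treated 16 h at 37 C with compound plus rosiglitazone (50 nM final). Normalized to rosiglitazone and DMSO.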
# [16] = target: Vitamin D3 receptor (Homo sapiens) (UniProt P11473); assay: qHTS assay for small molecule antagonists of vitamin D receptor signaling (AID 588541);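 also: receptor activated by calcitriol during compound treatment; series mostly up to about 77 µM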
# Vitamin D3 receptor (Homo sapiens), sequence (P11473 whole entry, looked up): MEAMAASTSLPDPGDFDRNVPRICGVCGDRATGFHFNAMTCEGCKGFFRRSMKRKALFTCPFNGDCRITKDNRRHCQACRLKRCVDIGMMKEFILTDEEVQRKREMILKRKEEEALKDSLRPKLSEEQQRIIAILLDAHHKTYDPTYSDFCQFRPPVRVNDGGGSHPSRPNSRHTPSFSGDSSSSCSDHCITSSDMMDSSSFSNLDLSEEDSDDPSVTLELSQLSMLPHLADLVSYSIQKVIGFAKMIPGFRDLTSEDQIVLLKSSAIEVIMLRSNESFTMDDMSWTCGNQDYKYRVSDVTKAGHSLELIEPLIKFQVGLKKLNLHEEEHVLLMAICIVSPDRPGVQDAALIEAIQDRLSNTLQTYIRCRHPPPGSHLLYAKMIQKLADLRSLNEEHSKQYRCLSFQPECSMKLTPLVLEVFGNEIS
# Method in brief: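 VDR-UAS-bla HEK293T cells in 2% charcoal-stripped FBS were stimulated with 1-alpha,25-dihydroxyvitamin D3 (3 nM final) plus compound for 16 h at 37 C. The beta-lactamase CCF4 readout was normalized to 50 nM agonist and DMSO, and Hill fits gave IC50.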
# [17] = target: Vitamin D3 receptor (Homo sapiens) (UniProt P11473); assay: qHTS assay for small molecule agonists of vitamin D receptor signaling (AID 588543)
# Method in brief: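 GeneBLAzer VDR-UAS-bla HEK293T cells in 2% charcoal-stripped FBS medium were dosed with compound titrations for 16 h at 37 °C; CCF4 β-lactamase readout (405 nm ex, 460/530 nm em). EC50 and efficacy from Hill fits, normalized to 50 nM calcitriol (100%) and DMSO (0%).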
# [18] = target: Bile acid receptor (Homo sapiens) (UniProt Q96RI1); assay: qHTS assay for small molecule antagonists of farnesoid X receptor signaling (AID 588526)
# Bile acid receptor (Homo sapiens), sequence (Q96RI1 whole entry, looked up): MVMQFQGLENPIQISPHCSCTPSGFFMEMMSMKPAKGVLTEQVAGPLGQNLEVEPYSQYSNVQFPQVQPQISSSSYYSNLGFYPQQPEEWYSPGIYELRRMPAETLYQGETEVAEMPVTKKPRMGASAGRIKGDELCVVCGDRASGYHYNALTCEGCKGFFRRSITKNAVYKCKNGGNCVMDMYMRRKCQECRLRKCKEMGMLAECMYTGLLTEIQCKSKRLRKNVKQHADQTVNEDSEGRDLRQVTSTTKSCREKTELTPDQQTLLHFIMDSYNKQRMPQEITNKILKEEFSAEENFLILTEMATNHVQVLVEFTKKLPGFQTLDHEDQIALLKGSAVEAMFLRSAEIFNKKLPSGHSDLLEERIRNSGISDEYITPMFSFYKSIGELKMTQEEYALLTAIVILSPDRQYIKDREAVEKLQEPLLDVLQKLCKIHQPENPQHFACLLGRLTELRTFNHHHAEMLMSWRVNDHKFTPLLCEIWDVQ
# Method in brief: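 Antagonist mode: titrated compounds tested against chenodeoxycholic acid stimulation (normalized to 50 uM CDCA and DMSO) in GeneBLAzer HEK293T cells for 16 h. Beta-lactamase read by CCF4 fluorescence; IC50 from Hill fits.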
# [19] = target: Androgen receptor (Homo sapiens) (UniProt P10275); assay: qHTS assay for small molecule agonists of androgen receptor signaling (AID 588515; active = well fitted curve in the direction sought with a large enough effect in the signal ratio, with a control signal flat; the % refers to the signal ratio); details: AR-UAS-bla HEK293, beta-lactamase ratio, agonist 16 h; stronger effect = higher value
# Method in brief: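 Stimulation of an AR-responsive β-lactamase reporter in GripTite HEK293 cells was measured after 16 h compound exposure at 37 °C, via CCF4 fluorescence after 2 h RT. EC50 from Hill fits, normalized to R1881 at 30 nM.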
structure (smiles),measurement,setting,value
Nc1ccc(S(N)(=O)=O)cc1,outcome,[1],inactive
same,max response,[2],-11.9%
same,outcome,[3],inactive
same,outcome,[4],inactive
same,max response,[5],-7.58%
same,max response,[6],9.55% (inactive)
same,activity change % (negative = inhibition),[7],-5.21% (inactive)
same,Potency,[8],inactive
same,Potency,[9],inactive
NCCCCNCCCN,Potency,[10],inactive
CS(=O)(=O)OCCCCOS(C)(=O)=O,outcome,[11],inactive
same,outcome,[12],inactive
same,max response,[13],-16.8% and 23.8% and -11.6%
same,outcome,[14],inactive
same,Potency,[15],inactive
same,outcome,[16],inactive
same,outcome,[17],inactive
same,max response,[2],-9.47% and 11.7%
same,outcome,[3],inactive
same,max response,[5],2.17% and -2.42%
same,max response,[6],8.02% (inactive) and 2.56% (inactive)
same,Potency,[10],inactive
same,Potency,[8],inactive
CC(C)c1ccc2c(c1)c(SC(C)(C)C)c(CC(C)(C)C(=O)O)n2Cc1ccc(Cl)cc1,Potency,[10],inactive
O=C(c1ccccc1)c1ccc2n1CCC2C(=O)O (centres undefined),Potency,[10],inactive
COC(=O)[C@H](Cc1ccccc1)NC(=O)[C@@H](N)CC(=O)O (H-Asp-Phe-OMe),outcome,[11],inactive
same,outcome,[12],inactive
same,outcome,[18],inactive
same,outcome,[1],inactive
same,max response,[13],-1.9% and 6.72%
same,outcome,[14],inactive
same,Potency,[15],inactive
same,max response,[2],3.6% and 1.05%
same,outcome,[3],inactive
same,outcome,[4],inactive
same,max response,[5],2.63% and 8.92%
same,max response,[6],1.69% (inactive) and -7.67% (inactive)
same,activity change % (negative = inhibition),[7],6.56% (inactive) and 1.22% (inactive)
same,Potency,[10],inactive
same,Potency,[8],inactive
c1ccc2[nH]c(-c3cscn3)nc2c1,outcome,[11],inactive
same,outcome,[12],inactive
same,activation,[19],7.31% (inactive) and -15.4% (inactive)
same,outcome,[18],inactive
same,outcome,[1],inactive
same,max response,[13],-13.4%
same,outcome,[14],inactive
same,Potency,[15],inactive
same,outcome,[16],inactive
same,outcome,[17],inactive
same,max response,[2],8.2% and -19.9%
same,outcome,[3],inactive
same,outcome,[4],inactive
same,max response,[5],-4.89% and -3.75%
same,max response,[6],14% (inactive) and 3.02% (inactive)
same,activity change % (negative = inhibition),[7],-27.5% (inactive)
same,Potency,[10],inactive
O=C(O)c1cccnc1Nc1cccc(C(F)(F)F)c1,Potency,[10],inactive
O=C1c2ccccc2-c2n[nH]c3cccc1c23,Potency,[10],inactive
CCCCC(CC)COC(=O)C(C#N)=C(c1ccccc1)c1ccccc1 (centres undefined),max response,[13],-3.97%
same,outcome,[16],inactive
same,outcome,[17],inactive
same,max response,[5],-18.7%
same,max response,[6],-7.69% (inactive)
same,activity change % (negative = inhibition),[7],-9.58% (inactive)
same,Potency,[10],inactive
same,Potency,[8],inactive
same,Potency,[9],inactive
Clc1ccc(C(Cn2ccnc2)OCc2c(Cl)cccc2Cl)c(Cl)c1 (centres undefined),Potency,[10],7.94 µM (active)
